Screening data from PubChem BioAssay.
Sampled rows, rich in hits. Any-hit rate of the full collection: about 10%.
RORgamma inh: blocks mouse ROR gamma transcriptional activity | Potency, µM (titrated, usually from 53.6 µM), for inactives: top-dose activity change, negative = inhibition, hits mostly inhibitors | P51450 | 5.4% of 310,000 active | Drosophila S2 Gal4-RORgamma UAS-luciferase reporter, 20 h; also: % is scaled to controls: 0 for no effect and ±100 for the full control effect; nearly all actives have a fitted effect of over 60% in size
Target sequence (P51450 whole entry, looked up, the tested form may be a part): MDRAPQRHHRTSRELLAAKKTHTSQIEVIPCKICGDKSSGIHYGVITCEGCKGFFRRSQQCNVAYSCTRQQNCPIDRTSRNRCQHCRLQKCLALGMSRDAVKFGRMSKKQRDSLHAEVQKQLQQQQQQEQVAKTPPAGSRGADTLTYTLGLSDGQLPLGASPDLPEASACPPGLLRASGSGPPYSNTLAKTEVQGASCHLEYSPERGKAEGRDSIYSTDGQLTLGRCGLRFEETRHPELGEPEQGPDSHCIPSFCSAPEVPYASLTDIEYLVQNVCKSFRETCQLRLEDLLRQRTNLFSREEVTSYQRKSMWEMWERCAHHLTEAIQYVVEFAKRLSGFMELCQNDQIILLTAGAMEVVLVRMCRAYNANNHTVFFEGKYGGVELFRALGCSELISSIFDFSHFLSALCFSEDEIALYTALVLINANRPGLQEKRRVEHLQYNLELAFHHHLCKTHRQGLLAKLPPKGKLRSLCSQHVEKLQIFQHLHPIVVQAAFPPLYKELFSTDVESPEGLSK
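ROR gamma transcriptional activity was tracked as Gal4-UAS luciferase output in stably transfected Drosophila Schneider cells, with compound added 1 hr before 700 uM copper sulfate induction and a 20 hr ambient-temperature incubation.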
MCF10A rerep: induces DNA re-replication in MCF 10a normal breast cells | MCF 10A DNA re-replication, Hoechst nuclear intensity, 48 h | Potency, µM (series often up to 46.1 µM), inactives show at the highest dose activity, positive = re-replication, hits mostly activators | 2.9% of 350,000 active; also: % of control where 0% means no effect; nearly all actives have a fitted effect of over 50% in size
ELG1 repair inh: ELG1-dependent DNA repair inhibition; HEK293T ELG1-luciferase reporter, luminescence, 16 h; DNA damage induced by 5-fluorouridine; Potency, µM (series often up to 46.1 µM), without a hit: at the top dose activity change, negative = inhibition, usual class: inhibitors; 2.3% of 330,000 active; also: % is scaled to controls: 0 for no effect and ±100 for the full control effect; nearly all actives have a fitted effect of over 55% in size
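HEK293T cells expressing luciferase-tagged ELG1 (2,000/well) received 5-Fluorouridine plus compound or DMSO for 16 hr at 37 °C. Luciferase was read by ONE-Glo luminescence after 30 min at room temperature.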
Gal4-VP16 FLuc: inhibits Gal4-VP16 luciferase reporter, ROR gamma counter-screen; Potency, µM (titrated, usually from 53.6 µM), inactives show top-dose activity, negative = inhibition, actives largely listed as inhibitors; 3.5% of 310,000 active; Drosophila S2 Gal4-VP16 UAS-luciferase, luminescence, 20 h;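 also: Gal4-VP16 expression switched on by copper sulfate through the metallothionein promoter; % is scaled to controls: 0 for no effect and ±100 for the full control effect; nearly all actives have a fitted effect of over 50% in size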
SW480 rereplic: induces DNA re-replication in SW480 colon adenocarcinoma cells; SW480 DNA re-replication, Hoechst DNA content imaging, 48 h; Potency, µM (highest dose often 46.1 µM), inactives show top-dose re-replication activation, most hits filed as activators; 1.8% of 340,000 active; AID 624297; also: % of control where 0% means no effect; nearly all actives have a fitted effect of over 55% in size
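First, 250 cells per well were seeded. Next, compound or vehicle (23 nL) was pinned in, plates sat 48 hr at 37 C. Finally Hoechst was added for 40 min before fluorescence scanning.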
Starred values were filed as active, the others as inactive; [ ] = dose if it differs, or a comment. Calls follow the shape of the dose curve; as a rule, active = well fitted curve in the direction sought with a large enough effect; inconclusive = small, poorly fitted or top-dose-only effect, or another doubt; inactive = no such curve, though single readings can be large; an effect the other way counts as inactive or inconclusive. Potency is read from the fitted curve at half-maximal effect.

How did CCc1ccccc1 do in these assays?
RORgamma inh: -5%; Gal4-VP16 FLuc: 8%

What do the screens show for `Cc1cc(C(=O)N2CCc3ccccc3C2)c(C)o1`?
MCF10A rerep: -2%; SW480 rereplic: -6%

Results for CCOC(=O)/C=c1\s/c(=C\c2ccc3cc(OC)ccc3c2)c(=O)n1CC(=O)NCC1CCCO1 (stereo unspecified) ?
RORgamma inh: 0%; MCF10A rerep: 12µM*; ELG1 repair inh: -26%; Gal4-VP16 FLuc: -15%; SW480 rereplic: 25%

What do the screens show for `Cc1ccc(S(=O)(=O)N(C)C)cc1NC(=S)N1CCc2ccccc21`?
RORgamma inh: 10µM*; MCF10A rerep: 16%; ELG1 repair inh: inconclusive; Gal4-VP16 FLuc: 0%; SW480 rereplic: 5%

How did CCOC(=O)C1CCN(C(=O)COC(=O)/C=C/c2ccccc2)CC1 do in these assays?
MCF10A rerep: 3%; ELG1 repair inh: inconclusive; SW480 rereplic: 7.3µM*

Results for COc1ccc(Cl)cc1C(=O)NNC(=O)c1cccs1 ?
MCF10A rerep: 1%; ELG1 repair inh: inconclusive; SW480 rereplic: 0%

Results for CC(C)NC(=O)[C@H]1N2C(=O)c3ccccc3C2SC1(C)C (stereo partly specified) ?
RORgamma inh: 23%; MCF10A rerep: 8%; ELG1 repair inh: -9%; Gal4-VP16 FLuc: 14%; SW480 rereplic: -1%

Results for O=C(N/N=C\c1cn[nH]c1-c1ccccc1)c1ccc([N+](=O)[O-])cc1 ?
RORgamma inh: 11µM*; MCF10A rerep: 3%; ELG1 repair inh: -16%; Gal4-VP16 FLuc: -4%; SW480 rereplic: 4.1µM*

How did Cc1cccc(C(=O)NNS(=O)(=O)c2ccc(F)cc2)c1 do in these assays?
RORgamma inh: 5%; MCF10A rerep: 3%; ELG1 repair inh: -18%; Gal4-VP16 FLuc: -4%; SW480 rereplic: -4%

What do the screens show for `Cc1ccc2nc(-c3ccccn3)[nH]c2c1`?
RORgamma inh: 4µM*; MCF10A rerep: -15%; ELG1 repair inh: inconclusive; Gal4-VP16 FLuc: 6.3µM*; SW480 rereplic: 0%

How did Cc1nc(N2CCC(C)CC2)c2c(C)c(C(=O)Nc3ccc4c(c3)OCCO4)sc2n1 do in these assays?
RORgamma inh: 23%; MCF10A rerep: 5%; ELG1 repair inh: 10µM*; Gal4-VP16 FLuc: 1%; SW480 rereplic: -5%

Results for CC(Cc1cccs1)NC(=S)Nc1ccccc1 (stereo unspecified) ?
RORgamma inh: 4.5µM*; MCF10A rerep: inconclusive; ELG1 repair inh: 11%; Gal4-VP16 FLuc: 7.1µM*; SW480 rereplic: -3%

How did N#CCCn1cc(C(=O)N2CCOCC2)c(-c2ccc3c(c2)OCCO3)n1 do in these assays?
RORgamma inh: -2%; MCF10A rerep: -24%; ELG1 repair inh: 12%; Gal4-VP16 FLuc: -4%[10 µM]; SW480 rereplic: 3%[1.84 µM]

How did Nc1c(C(=O)CSc2nc3ccccc3o2)c(=O)[nH]c(=O)n1C1CC1 do in these assays?
MCF10A rerep: inconclusive; ELG1 repair inh: inconclusive; SW480 rereplic: 15%

Results for CCCCn1c(N)c(S(=O)(=O)c2ccc(C)cc2)c2nc3ccccc3nc21 ?
RORgamma inh: inconclusive; MCF10A rerep: 3.7µM*; ELG1 repair inh: inconclusive; Gal4-VP16 FLuc: -23%; SW480 rereplic: 0.65µM*

What do the screens show for `COc1ccc2[nH]cc(CCNc3cc(-c4c(C)noc4C)ncn3)c2c1`?
RORgamma inh: 3%; Gal4-VP16 FLuc: 3%

Results for Oc1ccc(Oc2ccc(Oc3ccc(O)cc3)cc2)cc1 ?
RORgamma inh: -7%; MCF10A rerep: 17%; ELG1 repair inh: -8%; Gal4-VP16 FLuc: -14%; SW480 rereplic: 27%

How did CC(C)=C[C@H]1C[C@H](C)[C@H]2CC[C@H](C)c3c(O[C@@H]4OC[C@@H](O)[C@H](O)C4O)c(O)c(C)c1c32 (stereo partly specified) do in these assays?
MCF10A rerep: 21µM*; ELG1 repair inh: 17%; SW480 rereplic: -92%[9.22 µM]

How did CN1/C(=C\C(=O)c2cccnc2)C(C)(C)c2ccccc21 do in these assays?
RORgamma inh: 18%; MCF10A rerep: 16%; ELG1 repair inh: 0%; Gal4-VP16 FLuc: 22%; SW480 rereplic: inconclusive

What do the screens show for `c1coc(CNc2nc3ccccc3s2)c1`?
RORgamma inh: -40%; MCF10A rerep: 3%; ELG1 repair inh: inconclusive; Gal4-VP16 FLuc: -1%; SW480 rereplic: 2%

Results for Cc1ccc(N(CC(=O)NC2CC2)S(=O)(=O)c2ccccc2)c(C)c1 ?
RORgamma inh: -19%; MCF10A rerep: -1%; ELG1 repair inh: 2%; Gal4-VP16 FLuc: 20%; SW480 rereplic: 4%

What do the screens show for `CN1C(=O)C2C3c4ccccc4C(c4ccccc43)[C@@H]2C1=O` (stereo partly specified)?
RORgamma inh: 3%; MCF10A rerep: -2%; ELG1 repair inh: 5%; Gal4-VP16 FLuc: 4%; SW480 rereplic: -4%

What do the screens show for `Cc1ccnc(NC(=O)C2CC(=O)N(c3ccc4c(c3)OCCO4)C2)c1` (stereo unspecified)?
RORgamma inh: 7.9µM*; MCF10A rerep: -11%; ELG1 repair inh: inconclusive; Gal4-VP16 FLuc: inconclusive; SW480 rereplic: 2%

How did Nc1ccc(-c2nc3ccc(-c4nc5ccccc5o4)cc3[nH]2)cc1 do in these assays?
RORgamma inh: 30%; MCF10A rerep: 4µM*; ELG1 repair inh: -6%; Gal4-VP16 FLuc: 3%; SW480 rereplic: 4.5µM*

How did Cc1cc(Nc2ccc(Cl)cc2)n(-c2ccccc2)n1 do in these assays?
RORgamma inh: -18%; MCF10A rerep: inconclusive; ELG1 repair inh: 0%; Gal4-VP16 FLuc: -26%; SW480 rereplic: -2%

Results for O=C(/C=C/c1cccc(F)c1)OCC(=O)N1CCCC1 ?
MCF10A rerep: inconclusive; ELG1 repair inh: 1%; SW480 rereplic: 8.2µM*

Results for COc1ccc(/C=N/NC(=O)C2C3CCCCC32)cc1OC (stereo unspecified) ?
RORgamma inh: 1%; MCF10A rerep: 0%; ELG1 repair inh: 11%; Gal4-VP16 FLuc: 12%; SW480 rereplic: -1%

How did NC(=O)c1cc2ccncc2c2ccccc12 do in these assays?
RORgamma inh: -39%; MCF10A rerep: inconclusive; ELG1 repair inh: 1.3µM*; Gal4-VP16 FLuc: inconclusive; SW480 rereplic: -5%
